The source of these data is ChEMBL document CHEMBL2218924, “A broad activity screen in support of a chemogenomic map for kinase signalling research and drug discovery” (Biochem J, 2013).

In assay [1] the target is T1, Ephrin type-A receptor 3 (Homo sapiens) (UniProt P29320).
T1 sequence (whole entry): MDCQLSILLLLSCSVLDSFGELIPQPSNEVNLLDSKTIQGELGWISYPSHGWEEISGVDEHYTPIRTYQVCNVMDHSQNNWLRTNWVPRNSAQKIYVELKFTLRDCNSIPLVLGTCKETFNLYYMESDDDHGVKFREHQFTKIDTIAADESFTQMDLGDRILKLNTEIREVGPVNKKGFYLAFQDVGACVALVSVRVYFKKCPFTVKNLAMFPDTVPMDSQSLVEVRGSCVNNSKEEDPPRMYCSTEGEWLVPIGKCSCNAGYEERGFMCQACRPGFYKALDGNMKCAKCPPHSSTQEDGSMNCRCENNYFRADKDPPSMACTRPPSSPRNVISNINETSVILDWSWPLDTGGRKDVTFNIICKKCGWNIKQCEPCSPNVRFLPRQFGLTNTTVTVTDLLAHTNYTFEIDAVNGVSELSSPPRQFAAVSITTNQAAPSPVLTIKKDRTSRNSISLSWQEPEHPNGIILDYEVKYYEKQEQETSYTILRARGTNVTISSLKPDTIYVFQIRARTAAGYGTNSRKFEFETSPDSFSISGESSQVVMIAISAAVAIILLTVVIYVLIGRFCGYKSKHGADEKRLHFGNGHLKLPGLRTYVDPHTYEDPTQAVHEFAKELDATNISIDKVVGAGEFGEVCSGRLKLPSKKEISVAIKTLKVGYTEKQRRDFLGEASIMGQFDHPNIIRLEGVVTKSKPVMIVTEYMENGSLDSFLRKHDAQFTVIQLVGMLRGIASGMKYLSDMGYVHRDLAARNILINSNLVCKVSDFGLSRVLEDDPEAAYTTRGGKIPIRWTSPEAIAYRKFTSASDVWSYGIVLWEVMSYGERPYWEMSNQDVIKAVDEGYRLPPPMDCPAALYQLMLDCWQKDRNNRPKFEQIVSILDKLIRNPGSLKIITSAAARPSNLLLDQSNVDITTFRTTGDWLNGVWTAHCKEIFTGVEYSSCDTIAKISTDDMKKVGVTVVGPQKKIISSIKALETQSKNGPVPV
Particulars: at 10 µM.

The target in assay [2] is Ephrin type-A receptor 4 (Homo sapiens) (UniProt P54764). Conditions: at 1 µM.
For assay [3] the target is unchanged. Conditions: at 10 µM.
For assay [4], the target named is Ephrin type-A receptor 5 (Homo sapiens) (UniProt P54756). Conditions: at 1 µM.
Assay [5] shares this target. Particulars: at 10 µM.
Assay [6] deals with Ephrin type-A receptor 7 (Homo sapiens) (UniProt Q15375). Conditions: at 1 µM.
Assay [7] has the same target. Conditions: at 10 µM.
For assay [8], the target named is T2, Ephrin type-A receptor 8 (Homo sapiens) (UniProt P29322).
T2 sequence (whole entry): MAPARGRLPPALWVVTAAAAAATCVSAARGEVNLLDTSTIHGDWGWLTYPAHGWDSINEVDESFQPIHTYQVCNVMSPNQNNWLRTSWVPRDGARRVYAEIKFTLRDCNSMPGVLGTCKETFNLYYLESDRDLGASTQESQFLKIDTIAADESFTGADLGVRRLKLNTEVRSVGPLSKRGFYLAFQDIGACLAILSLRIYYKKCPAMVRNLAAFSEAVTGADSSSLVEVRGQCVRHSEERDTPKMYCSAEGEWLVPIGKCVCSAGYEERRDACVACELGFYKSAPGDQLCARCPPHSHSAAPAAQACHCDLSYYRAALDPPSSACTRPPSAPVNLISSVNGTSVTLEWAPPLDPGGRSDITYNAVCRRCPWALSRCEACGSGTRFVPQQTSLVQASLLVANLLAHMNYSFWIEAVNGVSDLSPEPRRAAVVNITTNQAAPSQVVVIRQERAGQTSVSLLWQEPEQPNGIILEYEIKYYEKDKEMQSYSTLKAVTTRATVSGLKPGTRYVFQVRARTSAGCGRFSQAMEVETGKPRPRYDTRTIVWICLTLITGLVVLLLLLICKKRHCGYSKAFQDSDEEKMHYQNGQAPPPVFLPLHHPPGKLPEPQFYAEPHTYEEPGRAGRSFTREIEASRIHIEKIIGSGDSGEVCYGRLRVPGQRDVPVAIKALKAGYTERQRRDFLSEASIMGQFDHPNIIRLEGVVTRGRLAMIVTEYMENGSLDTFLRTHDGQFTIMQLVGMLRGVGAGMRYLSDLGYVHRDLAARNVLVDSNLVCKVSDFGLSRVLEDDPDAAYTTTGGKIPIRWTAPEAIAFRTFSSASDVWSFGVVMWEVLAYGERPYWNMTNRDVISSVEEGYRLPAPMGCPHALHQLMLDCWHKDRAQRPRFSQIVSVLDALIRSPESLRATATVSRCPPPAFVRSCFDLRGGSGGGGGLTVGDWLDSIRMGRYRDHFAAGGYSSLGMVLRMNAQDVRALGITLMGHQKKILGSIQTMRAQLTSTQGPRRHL
Conditions: at 1 µM.

For assay [9], the target named is T2, Ephrin type-A receptor 8 (Homo sapiens). Particulars: at 10 µM.

Sequence of Ephrin type-A receptor 7 (Homo sapiens) (Q15375 28-998 limits assumed): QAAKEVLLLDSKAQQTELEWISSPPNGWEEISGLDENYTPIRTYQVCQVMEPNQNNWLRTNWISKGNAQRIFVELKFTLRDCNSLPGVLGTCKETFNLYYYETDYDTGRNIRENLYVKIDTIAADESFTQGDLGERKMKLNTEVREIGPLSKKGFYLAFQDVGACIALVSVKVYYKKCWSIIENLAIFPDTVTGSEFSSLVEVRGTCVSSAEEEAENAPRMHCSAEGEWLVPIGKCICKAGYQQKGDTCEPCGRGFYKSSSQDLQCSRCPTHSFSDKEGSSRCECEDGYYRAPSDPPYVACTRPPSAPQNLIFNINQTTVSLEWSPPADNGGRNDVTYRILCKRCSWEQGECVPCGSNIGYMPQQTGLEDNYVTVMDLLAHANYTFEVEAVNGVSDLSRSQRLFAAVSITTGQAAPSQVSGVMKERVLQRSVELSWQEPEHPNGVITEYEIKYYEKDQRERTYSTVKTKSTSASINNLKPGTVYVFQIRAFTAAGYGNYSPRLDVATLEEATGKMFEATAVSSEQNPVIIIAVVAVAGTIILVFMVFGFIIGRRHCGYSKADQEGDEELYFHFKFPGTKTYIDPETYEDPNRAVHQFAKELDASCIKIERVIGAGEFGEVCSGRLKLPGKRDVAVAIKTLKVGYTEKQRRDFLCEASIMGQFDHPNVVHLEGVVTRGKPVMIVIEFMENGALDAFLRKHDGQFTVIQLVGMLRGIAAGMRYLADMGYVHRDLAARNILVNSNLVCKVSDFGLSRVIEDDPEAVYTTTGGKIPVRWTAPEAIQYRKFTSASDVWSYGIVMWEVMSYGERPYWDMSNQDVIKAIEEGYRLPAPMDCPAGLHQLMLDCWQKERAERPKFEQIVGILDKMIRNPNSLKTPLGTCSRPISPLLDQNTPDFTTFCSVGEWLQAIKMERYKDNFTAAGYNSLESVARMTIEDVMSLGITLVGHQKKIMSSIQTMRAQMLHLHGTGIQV
Sequence of Ephrin type-A receptor 4 (Homo sapiens) (P54764 whole entry): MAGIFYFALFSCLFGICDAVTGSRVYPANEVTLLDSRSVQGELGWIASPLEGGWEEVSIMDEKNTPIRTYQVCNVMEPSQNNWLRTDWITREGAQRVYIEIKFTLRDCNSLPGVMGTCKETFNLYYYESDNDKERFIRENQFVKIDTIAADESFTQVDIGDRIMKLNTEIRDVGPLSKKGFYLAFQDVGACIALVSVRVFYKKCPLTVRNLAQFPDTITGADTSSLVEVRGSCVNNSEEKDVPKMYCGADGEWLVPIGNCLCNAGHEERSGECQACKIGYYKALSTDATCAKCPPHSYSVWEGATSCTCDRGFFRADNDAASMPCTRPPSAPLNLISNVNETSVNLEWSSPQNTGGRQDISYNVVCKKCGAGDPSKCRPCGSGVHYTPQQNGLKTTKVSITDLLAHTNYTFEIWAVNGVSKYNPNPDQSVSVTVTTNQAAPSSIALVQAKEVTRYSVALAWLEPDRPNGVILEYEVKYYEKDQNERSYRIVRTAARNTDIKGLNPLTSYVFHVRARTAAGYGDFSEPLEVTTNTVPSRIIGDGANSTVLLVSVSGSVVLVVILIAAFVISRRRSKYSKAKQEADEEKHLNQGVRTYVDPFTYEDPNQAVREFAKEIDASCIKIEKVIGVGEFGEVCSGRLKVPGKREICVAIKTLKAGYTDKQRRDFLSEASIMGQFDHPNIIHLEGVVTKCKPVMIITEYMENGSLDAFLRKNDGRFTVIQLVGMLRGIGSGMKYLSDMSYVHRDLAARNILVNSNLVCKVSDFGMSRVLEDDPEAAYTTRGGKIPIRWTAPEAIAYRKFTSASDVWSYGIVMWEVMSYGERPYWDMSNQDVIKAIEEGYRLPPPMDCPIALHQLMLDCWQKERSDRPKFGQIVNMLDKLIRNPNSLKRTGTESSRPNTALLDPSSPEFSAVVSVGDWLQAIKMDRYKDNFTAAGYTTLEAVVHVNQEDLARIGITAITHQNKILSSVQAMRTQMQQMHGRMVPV
Sequence of Ephrin type-A receptor 5 (Homo sapiens) (P54756 whole entry): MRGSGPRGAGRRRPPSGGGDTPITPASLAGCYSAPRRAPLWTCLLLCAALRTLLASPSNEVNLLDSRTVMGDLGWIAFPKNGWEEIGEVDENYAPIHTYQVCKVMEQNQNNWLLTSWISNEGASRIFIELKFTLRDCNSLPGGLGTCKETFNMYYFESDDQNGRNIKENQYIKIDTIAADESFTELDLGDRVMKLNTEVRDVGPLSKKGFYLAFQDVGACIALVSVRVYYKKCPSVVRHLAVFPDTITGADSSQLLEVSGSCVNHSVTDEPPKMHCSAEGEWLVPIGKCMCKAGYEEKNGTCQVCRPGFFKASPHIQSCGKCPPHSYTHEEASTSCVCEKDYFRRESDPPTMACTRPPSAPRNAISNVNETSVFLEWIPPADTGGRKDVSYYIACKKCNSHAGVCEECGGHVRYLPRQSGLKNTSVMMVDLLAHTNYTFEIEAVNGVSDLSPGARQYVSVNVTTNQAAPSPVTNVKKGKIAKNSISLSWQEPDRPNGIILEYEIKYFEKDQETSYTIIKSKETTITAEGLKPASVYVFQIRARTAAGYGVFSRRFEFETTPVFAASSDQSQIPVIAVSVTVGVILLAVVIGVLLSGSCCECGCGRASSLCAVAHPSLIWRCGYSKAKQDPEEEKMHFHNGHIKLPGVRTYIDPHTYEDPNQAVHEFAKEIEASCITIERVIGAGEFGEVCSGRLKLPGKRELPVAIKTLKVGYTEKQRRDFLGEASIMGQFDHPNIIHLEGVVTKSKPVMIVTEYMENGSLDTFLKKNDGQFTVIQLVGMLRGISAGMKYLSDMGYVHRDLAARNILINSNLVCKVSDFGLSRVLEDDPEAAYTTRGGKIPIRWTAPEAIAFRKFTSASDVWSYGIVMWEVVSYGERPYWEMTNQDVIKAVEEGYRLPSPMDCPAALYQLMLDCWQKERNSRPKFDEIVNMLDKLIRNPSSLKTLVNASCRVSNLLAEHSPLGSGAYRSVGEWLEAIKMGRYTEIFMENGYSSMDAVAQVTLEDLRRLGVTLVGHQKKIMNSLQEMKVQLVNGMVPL

As to `Oc1c2ccccc2c2c3c(cccc13)N=N2`, the residual activity (in general, the signal under treatment as a percentage of the control signal) in assay [1] is 48%; in [2] it was 105%; in assay [3], 106%; in assay [4] it was 115%; in assay [5], 63%; in [6], 80%. Further, the residual activity in assay [7] was 41%; in assay [8], 92%; in assay [9] it was 76%.
